# Compound activity (PubChem BioAssay)
# Sampled rows, rich in hits. Any-hit rate of the full collection: about 0.44%.
# S aureus QS inh: inhibitors of bacterial quorum sensing in S. aureus; S. aureus RN6390 RNAIII-GFP reporter, AIP-induced, flow cytometry 3 h; AID 527; 24,000 compounds, 0.3% hits; inhibition, % at 2 µM;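 active means share of bacteria positive for the green fluorescent reporter and its mean brightness both inhibited by 50% or more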;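 further: 0% = AIP-stimulated control and 100% = unstimulated bacteria without AIP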
# Proteasome disasm: blocks ATP-dependent breakdown of the yeast 26S proteasome; anti-FLAG beads, GFP-proteasome disassembly, flow cytometry; inhibition of disassembly, % (concentration not given with the values); 24,000 compounds, 0.2% hits;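 active means inhibition of disassembly above about 33%, limit read from the data; inconclusive means likely self-fluorescent, control bead median signal at least 40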;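 further: plate controls were ATP control with full disassembly for no effect and ATP-gamma-S intact proteasomes for full effect; higher percent means more bead fluorescence retained so stronger block of disassembly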
# * = called active by the depositor; u = inconclusive; x = no result given.
SMILES,S aureus QS inh,Proteasome disasm
COc1ccccc1C1(CC(=O)N2CCOCC2)CCOC(C(C)C)C1 (configuration not stated),-0.8,-3.8
Cc1cccc(NC(=O)c2sc3nc(-c4ccccc4)cn3c2C)n1,13.0,-0.1
CCOC(=O)c1sc(NC(=O)CSc2nc3c(cc2C#N)CCC3)c(C#N)c1C,-13.7,1.0
O=C1CC(c2cccc(Cl)c2)Cc2nc(N3CCN(c4ccccc4)CC3)ncc21 (configuration not stated),0.4,-2.9
COc1cc(N2C(=O)NC3CC2(C)Oc2ccccc23)cc(OC)c1OC (configuration not stated),1.5,0.2
Cc1nnc(SCC(=O)Nc2ccc(Br)cn2)[nH]c1=O,-2.4,-0.7
O=C(NCCCc1ccccc1)c1cnc2n(c1=O)CCS2,56.0*,0.3
O=C1CC(c2ccccc2)Cc2nc(N3CCc4ccccc43)ncc21 (configuration not stated),17.0,74.2*
CCOC(=O)c1c(C)[nH]c(C(=O)Cn2c(=O)c3c(ncn3CC)n(Cc3ccccc3)c2=O)c1C,19.9,70.0*
Clc1ccc(Cn2cccc2C2=NCCO2)cc1,-0.3,0.5
CCc1ccc2[nH]c(=O)c(CN(CCCN3CCOCC3)C(=O)Nc3ccc(F)cc3)cc2c1,92.9*,x
O=C(NCCN1CCN(c2ccccc2)CC1)c1cccn2c(=O)c3ccccc3nc12,80.1*,3.0
O=C(NCc1ccccc1)c1cnc2n(c1=O)CCS2,-2.8,1.2
Cc1cc(CN2CCN(CCC#N)CC2)c(O)c(C2(C)CCCCC2)c1,0.6,-0.7
CN(C)c1ccc(/C=C/C(O)=C2/C(=O)N(C)C3(C)CC2c2ccccc2O3)cc1 (configuration not stated),1.1,84.6*
COC(=O)C1=C(C)NC(=O)CC1c1cccc(Cl)c1Cl (configuration not stated),7.6,-0.9
c1ccc(-c2nc(N3CCCCCC3)nc(-n3ccnc3)n2)cc1,18.9,-0.1
CC(CCc1ccco1)NC(=O)c1cc2c(-c3ccccc3F)nn(C)c2s1 (configuration not stated),61.3*,1.2
CC(=O)c1ccc(N2CCN(C(=O)c3cc4c(-c5ccccc5F)nn(C)c4s3)CC2)cc1,-1.3,0.6
O=C(NCCN1CCN(c2ccccc2F)CC1)c1cccn2c(=O)c3ccccc3nc12,-13.6,0.6
Cc1cc(-c2ccccc2)n2ncc(C#N)c2n1,-1.6,-1.0
O=C(NCc1cccnc1)C1c2ccccc2C(=O)N1C1CCCC1 (configuration not stated),-0.3,u
N#Cc1cc2c(nc1SCC(=O)Nc1sc3c(c1C#N)CCC3)CCCCC2,21.4,104.6*
Cc1cccc(NC(=O)c2sc3nc(-c4ccc(F)cc4)cn3c2C)n1,11.4,75.3*
O=C(Nc1ccc(F)cc1)N(CCCN1CCOCC1)Cc1cc2cc3c(cc2[nH]c1=O)OCO3,9.8,-5.2
SMILES,S aureus QS inh,Proteasome disasm
CSc1nsc(SC)c1NC(=O)OCC1CCCO1 (configuration not stated),5.9,0.8
COC(=O)C(Cc1cncn1COCc1ccccc1)NC(=O)OC(C)(C)C (configuration not stated),-0.6,-1.0
CCc1c(C)nc(SCC(=O)Nc2ccc(Br)cc2)[nH]c1=O,79.6*,-0.8
c1ccc(-c2ccc(C(c3ccccc3)n3ccnc3)cc2)cc1 (configuration not stated),57.9*,0.3
COc1ccccc1-n1cnnc1SCC(=O)c1ccc[nH]1,-0.8,4.0
CCOc1ccc(-c2nc(CSCC(=O)NCc3ccco3)c(C)o2)cc1,5.3,0.2
CCOC(=O)c1c(C)[nH]c(C(=O)CSc2nc3ccccc3o2)c1C,-0.1,0.6
Cc1cc(C)cc(OCC(O)CN2C(=O)NC(C)(C)C2=O)c1 (configuration not stated),-0.2,0.3
CCOC(=O)C1=C(C)NC(C)=C(C(=O)OC)C1c1cccc(Cl)c1Cl (configuration not stated),53.8*,1.3
CCCCCC(=O)N1CC2(C)CN(C(=O)CCCCC)CC(C)(C1)C2=O,0.1,-0.5
